In PubChem BioAssay AID485346 (Sanford-Burnham Center for Chemical Genomics, 2010) one finds inhibition data, which are given here for 51 compounds.

What is called inhibition is the change of the read-out against control, counted positive when it falls.

Hit rate of the full screen: of about 330,000 compounds, about 10,000 (3%) were called active.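 Rule for the calls: active = inhibition of at least 50% at 8 µM in the primary screen; inactive = the rest.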 Only a selection was taken, and actives are over-represented in it overall.

For this experiment, the target named is Protein Mdm4 (Homo sapiens) + E3 ubiquitin-protein ligase Mdm2 (Homo sapiens) (UniProt O15151+Q00987). Kind of experiment: disruptors of Mdm2/MdmX RING complex – cell-based, luminescence, split luciferase, SaOS-2, uHTS, primary screen (AID 485346). Conditions: SaOS-2 split-luciferase Mdm2/MdmX complementation, at 8 µM, active compounds read high.
Protein Mdm4 (Homo sapiens) + E3 ubiquitin-protein ligase Mdm2 (Homo sapiens), sequence (O15151 whole entry, looked up): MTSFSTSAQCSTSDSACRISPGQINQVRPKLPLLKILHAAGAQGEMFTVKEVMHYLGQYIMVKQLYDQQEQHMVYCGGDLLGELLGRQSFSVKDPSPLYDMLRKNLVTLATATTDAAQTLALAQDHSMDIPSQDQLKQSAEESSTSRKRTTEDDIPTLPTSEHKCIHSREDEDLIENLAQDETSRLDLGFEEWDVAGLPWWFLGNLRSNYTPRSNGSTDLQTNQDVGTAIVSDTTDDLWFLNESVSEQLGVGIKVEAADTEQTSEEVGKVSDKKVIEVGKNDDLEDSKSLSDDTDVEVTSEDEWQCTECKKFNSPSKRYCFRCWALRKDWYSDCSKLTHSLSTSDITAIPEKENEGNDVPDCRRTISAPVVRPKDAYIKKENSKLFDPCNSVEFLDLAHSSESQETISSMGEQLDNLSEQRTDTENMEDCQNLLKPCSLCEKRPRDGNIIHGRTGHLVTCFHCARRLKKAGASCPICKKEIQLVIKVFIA
Protein Mdm4 (Homo sapiens) + E3 ubiquitin-protein ligase Mdm2 (Homo sapiens), sequence (Q00987 whole entry, looked up): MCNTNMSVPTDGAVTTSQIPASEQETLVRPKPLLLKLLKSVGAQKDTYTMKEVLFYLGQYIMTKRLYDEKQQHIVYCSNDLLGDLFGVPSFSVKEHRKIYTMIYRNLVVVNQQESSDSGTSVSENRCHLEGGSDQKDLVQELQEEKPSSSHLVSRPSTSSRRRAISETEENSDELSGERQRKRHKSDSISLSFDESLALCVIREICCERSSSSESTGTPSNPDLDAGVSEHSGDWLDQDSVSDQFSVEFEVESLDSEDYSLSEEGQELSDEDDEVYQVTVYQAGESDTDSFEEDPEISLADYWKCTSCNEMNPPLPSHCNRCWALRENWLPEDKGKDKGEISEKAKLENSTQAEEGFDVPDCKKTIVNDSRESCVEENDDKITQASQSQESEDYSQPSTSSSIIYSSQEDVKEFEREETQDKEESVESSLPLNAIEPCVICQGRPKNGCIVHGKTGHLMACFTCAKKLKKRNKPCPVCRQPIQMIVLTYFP
For `CC1(C)NC(=O)N(CCCCSc2ccc(Cl)cc2)C1=O`, the inhibition was 5.07% (inactive). For the compound `OC(CNCCc1ccc(Cl)cc1Cl)COc1ccccc1` (stereo unspecified), the inhibition was -3.6% (inactive). With `CCC1CCCCN1CCCNC(=O)Cn1nc(-c2ccccc2)ccc1=O` (stereo unspecified), the inhibition was 5.14% (inactive). As for `COc1ccc2[nH]c3c(c2c1)CCN1C(=O)C(CC(=O)NCc2cccc(C(F)(F)F)c2)C[C@H](C(=O)N2CCOCC2)[C@@]31C` (stereo partly specified), the inhibition is 17.2% (inactive). In the case of `O=C(Nc1ccc(-c2csc(Nc3cccc(C(F)(F)F)c3)n2)cc1)c1cccc(C(F)(F)F)c1`, the inhibition was 69.4% (active). For the compound `O=C(COc1ccccc1[N+](=O)[O-])N/N=C/c1ccc[nH]1`, the inhibition is 3.97% (inactive). To `Cc1cc(C(=O)CSc2nc(N)cc(=O)[nH]2)c(C)n1Cc1ccco1` belongs 22.2% (inactive); to `CCC(C)NC(=O)c1ccc(N2CCC3(CC2)OCCO3)c([N+](=O)[O-])c1` (stereo unspecified), 10.6% (inactive). To `CC(=O)c1ccccc1NC(=O)CC1(CC(=O)O)CCCCC1` belongs 10.9% (inactive); to `COc1cc(/C=N/NC(=O)Nc2ccccc2)ccc1OCCOc1ccccc1C`, 63.8% (active). To `COc1cc(C(=O)NCc2nnc(SCC(=O)c3ccc(Cl)cc3)o2)cc(OC)c1OC` belongs 6.35% (inactive).

Regarding `O=C(C1=C[C@H](c2coc3ccccc3c2=O)C[C@H](OCc2ccc(CO)cc2)O1)N1CCN(Cc2ccccc2)CC1`, the inhibition was 8.82% (inactive).

For `COc1ccc(C(=O)OCC(=O)N2CC(=O)Nc3ccccc32)cc1Br`, the inhibition was -3.51% (inactive).

Consider `Cc1nn2c(NCCN(C)C)c3c(nc2c1-c1ccccc1)CCC3`, for which the inhibition was 1.13% (inactive). Take `CC(Sc1nnc(-c2ccccc2F)n1C1CC1)C(N)=O` (stereo unspecified): the inhibition was 2.33% (inactive). To `CC(=O)N1CCc2c(sc(NC(=O)CCS(=O)(=O)c3ccc(C)cc3)c2C(N)=O)C1` belongs 25.4% (inactive); to `O=C(NCC1(N2CCCCC2)CCCCC1)c1ccc(NS(=O)(=O)c2ccc(F)cc2)cc1`, 8.39% (inactive); to `O=C(COC(=O)CN1C(=O)C2CCCCC2C1=O)Nc1ccc(F)c(F)c1F` (stereo unspecified), 34.5% (inactive).

On to `CCOc1ccc(/C=N/NC(N)=S)cc1`, for which the inhibition was 10.2% (inactive). In the case of `Cc1noc(NS(=O)(=O)c2ccc(NC(=O)c3oc4ccc(F)cc4c3C)cc2)c1C` it was -34% (inactive); in that of `Cc1cc(NC(=O)COC(=O)/C=C/c2ccc(C)o2)no1`, 8.11% (inactive). As for `O=C(COc1ccc(Cl)cc1)Nc1ccc2oc(=O)ccc2c1`, the inhibition is -1.06% (inactive).

Take `COc1ccc(Nc2ncnc3ccc(Br)cc23)c(OC)c1`: the inhibition was 76.4% (active).

With `CN(C)CCn1c2c(c(SCC(=O)Nc3ccccc3C(F)(F)F)nc1=O)CCCC2`, the inhibition is 18.8% (inactive).

As to `C=CCn1c(CNS(=O)(=O)c2ccc(Br)cc2)nnc1SC`, the inhibition is 20.2% (inactive).

`CCOc1cc(/C=N/NC(=O)c2ccc(CSc3nncn3C)cc2)ccc1OCC(=O)N1CCOCC1`: the inhibition is -20% (inactive). Turning to `Cc1nc(N2CCN(c3ccccn3)CC2)c2c(C)c(C(=O)Nc3ccc(F)cc3)sc2n1`, the inhibition is 35.2% (inactive).

With `CN(C)c1ccc(-c2nnc(-c3cccnc3)o2)cc1`, the inhibition is -90.9% (inactive). Turning to `COc1cccc(-c2nnc(NC(=O)c3ccc(S(=O)(=O)N(CC(C)C)CC(C)C)cc3)o2)c1`, the inhibition was 72.2% (active). In the case of `CC(=O)OCCC(C)C` it was 9.67% (inactive). Consider `Cc1cccc(-c2oc3ccc(-c4ccc5c(c4)OCO5)cc3c2C#Cc2cncn2C)c1`, for which the inhibition was 62.2% (active).

In the case of `CCSc1nnc(NC(=O)c2ccc(C)cc2)s1`, the inhibition was -64.2% (inactive). As to `O=C1CCC[C@@H]2CC(N3CCCCC3)C[C@@H]3CCN1[C@H]23` (stereo partly specified), the inhibition is -0.366% (inactive). To `CO[C@@H]1[C@@H](OC(N)=O)[C@@H](O)C(Oc2ccc3c(O)c(NC(=O)c4ccc(O)c(CC=C(C)C)c4)c(=O)oc3c2C)OC1(C)C` (stereo partly specified) belongs 20.1% (inactive); to `O=C(NCC1CCN(Cc2ccccc2Cl)CC1)Nc1cccc(Cl)c1`, 24.2% (inactive); to `C/C=C/c1ccc(OCCCCN2CCC(C)CC2)c(OC)c1`, -26% (inactive). For `COC(=O)c1ccc(C23CC4(C2)[C@H](CN(Cc2cccnc2)[C@@H]4c2ccccc2)C3c2ccc(Cl)nc2)cc1` (stereo partly specified), the inhibition was 21.5% (inactive). To `Cc1sc2nc(CC(N)=O)[nH]c(=O)c2c1-c1ccccc1` belongs -7.25% (inactive); to `CCOc1ccc(CN2CCN(Cc3c[nH]c4ccccc34)CC2)cc1`, 20.2% (inactive); to `CCN1C(=O)[C@H]2[C@@H](c3ccc(-c4ccc(F)cc4)cc3)N[C@@](Cc3ccccc3)(C(=O)OC)[C@H]2C1=O`, 48% (inactive). To `COc1ccc(Nc2nnc(C)c3ccccc23)cc1` belongs 5.02% (inactive); to `C=CCN(CC=C)S(=O)(=O)c1ccc(C(=O)Nc2sc3c(c2C(N)=O)CCCCC3)cc1`, 92.8% (active); to `CCCCCCC12CCC(C(=O)O)(CC1)CC2`, 11.2% (inactive). In the case of `COc1cc2ccccc2cc1C(=O)N(CCN(C)C)c1nc2c(F)cccc2s1` it was 19.4% (inactive). Take `CCC(c1nnnn1Cc1ccco1)N(CCc1ccccc1)Cc1cc2cccc(C)c2[nH]c1=O` (stereo unspecified): the inhibition was 12.5% (inactive). To `Brc1ccc2ncnc(NCc3cccnc3)c2c1` belongs 73.1% (active); to `COc1ccc(Nc2ccc([N+](=O)[O-])cn2)cn1`, 8.39% (inactive); to `CNC(=S)N/N=C/c1ccc(N2CCOCC2)s1`, -16.1% (inactive). In the case of `COc1cc2[nH]c(=S)n(CCN3CCCCC3C)c(=O)c2cc1OC` (stereo unspecified), the inhibition is 39.9% (inactive).

With `COc1ccc(N(C)C(=O)CCS(=O)(=O)c2cccc3nsnc23)cc1`, the inhibition was -8.48% (inactive). In the case of `CCCCN(C)CCNC(=O)CSCc1ccc(C)cc1` it was 7.69% (inactive).
